# Over roughly 25,000 sequences, “ln(normalized median fluorescence intensity)” has its median near 9.7; the highest 2% begin near 11. The entries come from a sample that favours the highest values as a whole.
# Tested on: PfAP2-HC AP2 domain (GST-tagged)
# Test: gcPBM binding intensity (ln(normalized median fluorescence intensity)); higher = stronger DNA binding
# Outline: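 The highest Masliner-normalised natural-log median intensity across replicate spots of either probe orientation is reported as binding intensity. GST-tagged P. falciparum DNA-binding domains expressed in E. coli were applied for 1 h to an Agilent 4 × 180k array of primer-extended double-stranded 36-bp intergenic genomic probes plus negative controls, and bound protein was detected with Alexa488 anti-GST antibody and scanned at 488 nm.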
row,Sequence,gcPBM binding intensity (ln)
1,TAATTTTTTTTTTTTTTTCATTCTTTTCCTTTGATT [CACACA_negctrl_site1365],9.22
2,GTTTTCATCCAAAAAAGTACATTTATTTTTATACGA [XGTACX_site1039],9.39
3,TATAACATAAAACACACACACATACATACACAAAAA [CACACA_site1804],11
4,TGGAAAAATAGGCACACACACATATATACATATATA [CACACA_site1297],10.5
5,AAAAATTTGGCATACACACACACACCCACACCCACA [CACACA_site587],10.4
6,GATAATTACGGACACACACACACACGCACAACTAAA [CACACA_site7254],10.7
7,AAAATAATTTTATAGTTGCACTATATCGTATACAAT,9.71
8,TTAAACAATTTAGACATACACACAAAAATAATATTA [CACACA_site385],9.87
9,ATCTTGAAGATTATTTGTACACAAAAGTTAAAATAT [XGTACX_site242],9.47
10,ACAAAACATATATTCTGTACATATATAATGGTGACT [XGTACX_site6796],9.77
11,TAGAATAATCCTTACACACACACACCCACGAATAAA [CACACA_site483],10.5
12,AAAGGATATAGACACACACACACATATATATATATA [CACACA_site2200],11.4
13,TTTATTAAGAAACACACACACACACCCAAAATAAAA [CACACA_site242],10.5
14,AGCACAGACGGACACACACACATATATATATATATA [CACACA_site4341],10.8
15,AGCATTTTAAAAGAAAAAAAAAAAAAAAAAAAAATA [GTGCAC_negctrl_site723],9.17
16,CATATACATAGACACACACACACATAAATAAATATA [CACACA_site6749],10.4
17,AAAAAATTAATAAAAACACACAAAAAAAATAAACAA [CACACA_site1907],9.95
18,TAAATAAATACATACACACACATACAGATATATATA [CACACA_site5690],10.5
19,TTAACAAATAAACACACACACACACCCAAAAAAAAA [CACACA_site8068],11.1
20,ATCAAGCACGGACACACACACACACCCAGACCCCCA [CACACA_site4360],10.6
21,GACACCCATAAATATACACACGCACAACACAAAATA [CACACA_site8944],9.98
22,TAAATATATATATATAGTACAATATAATTATGATAT [XGTACX_site258],9.75
23,TTTAATTTATATTTTGTGCACATCTTATTATATATA [GTGCAC_site9630],9.88

row,Sequence,gcPBM binding intensity (ln)
1,TATAAATATAGACACACACACACCAAAGCGTAGCGC [CACACA_site6179],10.3
2,TCATTTTACAGATGTGCATGTGAATCAATCTATTTA [TGCATGCA_site787],9.56
3,CATTTGCACACGCACACACACATAAAAAGAAAAATA [CACACA_site6297],11.1
4,CTTATATTAAGTATTACACACATATATATAAATGCA [CACACA_site4581],9.65
5,AATATATATTAAATATGTACTTATTTTTTGGTTGCT [XGTACX_site3613],9.63
6,AACTCTTAGAATGACGGTACAGTATAATAGGTGAAC [XGTACX_site7163],9.69
7,ACCTATTTCAAACACACACACACACCCACAAACATA [CACACA_site977],10.9
8,ATTTTATATACACTTTGTACTTATTTTATTCTTCTT [XGTACX_site4200],9.93
9,AGCACACGCAGACACACACACACACGCACACGCACA [CACACA_site6306],11.6
10,CATTATAAGAGACACACACACATATATAAATATGTA [CACACA_site6621],10.9
11,ATTTGGCATGGACACACACACACACCGACAGACATA [CACACA_site4491],11.4
12,AAACCGTGGGAGCACACACACACACCCACCCATATA [CACACA_site332],10.4
13,CATCATATAAATTCAAGTACAAGAAAAAGTAATATA [XGTACX_site2383],9.64
14,ATAAAAAAAAGACACACACACATATATATATATATA [CACACA_site3073],10.3
15,CATATAAATAGACACACACACACATATAAATAAATA [CACACA_site7156],11.1
16,ACTTTTTAATATTTTAGTACACAGTAATTCTTACTA [XGTACX_site1425],9.75
17,TTTTTTTCTTTATTAGCACACATAATATTATATATG [CACACA_site8841],9.79
18,AAAAAAAATATCTATGCATGTAATATTATGATATTG [TGCATGCA_site546],9.58
19,AAAAATATAAACTGCACACACAAAAAAAAAAGAGAA [CACACA_site1367],10.3
20,AAAAAAAAAAAGCACACACACATATGCGTATATATA [CACACA_site954],10.9
21,CAAAATATATATACCACACACACATACCTCTATTTG [CACACA_site1853],10.4
22,CACAAAAATAAACACACACACATATATATTTATTAT [CACACA_site5923],11.1

# — the supplement of paper PMC11417369
